# PubChem BioAssay (NCI)
# The panel holds about 83,000 compounds, 20% with a hit somewhere; the sample as a whole holds those more often.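 Results are percent growth after 48 hours of single-concentration exposure. 100 means growth as in untreated cells, lower positive values show inhibition; negative values down to -100 show cell death.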 Values without a mark were called inactive. Active and inactive are the calls of the source. Rule for the calls: active = growth percent below 10; inactive = the rest.
# Tested on: RXF 393 renal
# Experiment: NCI-60 one-dose screen, 48 h (100 = growth as untreated, 0 = no growth, -100 = all killed)
# Conditions: 10 µM
row,SMILES,growth
1,c1ccc(COCC[P+](c2ccccc2)(c2ccccc2)c2ccccc2)cc1,29.6%
2,COCCOC(=O)NC(=O)Nc1ccc(/C(=N/O)c2ccc(Cl)cc2)cc1,-13.1% (active)
3,O=C(O)c1ccc(CNc2ccc(C(=O)CCl)cc2)cc1,78.4%
4,CC(C)C[C@H](NC(=O)CCn1ccc2ccccc2c1=O)B(O)O,-5.99% (active)
5,COc1cc(CSc2nc3ccc(Cl)cc3c(=O)n2Cc2ccccc2)cc(OC)c1OC,13.1%
6,c1ccc(CNc2nc(Nc3ccc(-c4nc5ccccc5[nH]4)cc3)c3cn[nH]c3n2)cc1,-68.3% (active)
7,CCCCCCCCCCCC(=O)NCCCN(C)C,116%
8,CCCc1c(C)nc2scc(-c3ccc(Cl)cc3)n2c1=O,92.7%
9,COc1ccc(/C=C2\SC(=S)N(CCCN3CCOCC3)C2=O)c(OC)c1,108%
10,CCCCN(CCCC)c1ccc(C(=NC(C)CCCN(CC)CC)c2ccc(N(C)C)cc2)cc1 (configuration not stated),-84% (active)
11,CCN(CC)CCOC(=O)c1ccc(N=Nc2ccc(O)c(OC)c2)cc1,89.4%
12,CCc1ccc(-c2nnc(COc3ccc(-c4nc5ccc(C)cc5[nH]4)cc3OC)o2)cc1,24.4%
13,COc1cc(-c2nc3ccc(C)cc3[nH]2)ccc1OCc1nnc(-c2ccc(CC(C)C)cc2)o1,71.3%
14,O=C(Nc1cccc(F)c1)Nc1cccc(Cl)c1,104%
15,CCCCOCCOCCOCc1cc2c(cc1Br)OCO2,108%
16,CC(C)(C)c1ccc(OCCCCCCN2CCNCC2)cc1,46.2%
17,O/N=C1\CCC2CCCCC2C1 (configuration not stated),104%
18,O=c1cc(CSc2nnc(-c3ccccc3)n2-c2ccc(F)cc2)c2ccc3ccccc3c2o1,108%
19,CC(C)C[C@H](NC(=O)Cn1ccc2ccccc2c1=O)B(O)O,10.3%
20,COc1ccc(-c2nc(-c3nc4ccc(OC)cc4[nH]3)c3ccccn23)cc1,75.7%
21,CCn1nc(-c2ccccn2)c2cccnc2c1=S,110%
22,CNC(=O)c1cc(Oc2ccc(NC(=O)Nc3ccc(Cl)c(OC(C)C)c3)c(F)c2)ccn1,87.6%
